Assay outcomes (PubChem BioAssay)
IDE act: activators of human insulin-degrading enzyme in cells | P14735 | HEK cells, FAbeta-B cleavage, fluorescence polarization; 0% vehicle, 100% cell-free pure enzyme wells | activation, % at 5.96 µM | hit rate 0.073% among 340,000;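 active = activation above the mean of all tested compounds plus 3 SD, set per screening campaign, cut at about 17% in these data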
Target sequence (P14735 whole entry, looked up): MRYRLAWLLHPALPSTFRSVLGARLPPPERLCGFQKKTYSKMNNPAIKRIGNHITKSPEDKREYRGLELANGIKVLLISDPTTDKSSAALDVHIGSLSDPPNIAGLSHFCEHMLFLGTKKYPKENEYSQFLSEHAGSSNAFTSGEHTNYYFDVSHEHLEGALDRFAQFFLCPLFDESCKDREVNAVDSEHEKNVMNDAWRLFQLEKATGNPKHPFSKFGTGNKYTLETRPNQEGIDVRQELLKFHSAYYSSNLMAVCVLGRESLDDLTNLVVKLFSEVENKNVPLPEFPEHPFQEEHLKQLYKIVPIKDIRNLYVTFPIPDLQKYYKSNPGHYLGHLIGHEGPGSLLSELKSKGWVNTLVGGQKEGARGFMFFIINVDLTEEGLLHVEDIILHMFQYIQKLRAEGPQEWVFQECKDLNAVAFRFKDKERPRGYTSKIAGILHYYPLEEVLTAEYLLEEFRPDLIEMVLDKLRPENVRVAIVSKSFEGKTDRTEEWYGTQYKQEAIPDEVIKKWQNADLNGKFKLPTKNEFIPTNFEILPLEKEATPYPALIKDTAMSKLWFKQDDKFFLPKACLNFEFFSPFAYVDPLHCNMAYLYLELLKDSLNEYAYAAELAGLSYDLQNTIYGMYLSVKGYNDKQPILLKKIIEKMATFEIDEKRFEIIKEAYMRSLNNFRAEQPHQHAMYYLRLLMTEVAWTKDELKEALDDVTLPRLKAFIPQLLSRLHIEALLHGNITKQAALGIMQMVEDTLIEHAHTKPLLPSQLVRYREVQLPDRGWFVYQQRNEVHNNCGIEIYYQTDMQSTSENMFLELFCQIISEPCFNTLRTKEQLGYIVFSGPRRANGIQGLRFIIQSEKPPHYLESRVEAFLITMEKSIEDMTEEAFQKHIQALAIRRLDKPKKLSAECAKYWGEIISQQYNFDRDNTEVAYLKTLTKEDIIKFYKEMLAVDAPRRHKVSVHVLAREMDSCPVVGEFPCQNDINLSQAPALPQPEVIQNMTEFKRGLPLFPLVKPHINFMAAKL
IDE cell inh: cellular human IDE inhibition; inhibition, % at 5.59 µM; HEK cells, FAbetaB cleavage, fluorescence polarization; hit rate 0.41% among 320,000;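 active = percent inhibition above the average of all tested compounds plus 3 SD, set per screening campaign, cut at about 16% in these data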;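 also: IDE supplied by intact live HEK cells; FP after avidin binding of uncleaved biotin substrate so inhibition keeps polarization high; 0% = DMSO wells and 100% = 60 µM reference IDE inhibitor Ii1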
PP5 primary: inhibitors of human protein phosphatase 5 (PP5) | P53041 | AID 1987 | hit rate 0.18% among 320,000 | purified PP5c, OMFP substrate fluorescence | inhibition, % at 6.7 µM;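 active = inhibition above the campaign's mean inhibition across all tested compounds plus 3 SD, cut at about 9.5% in these data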;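 also: 0% = DMSO only and 100% = 100 µM cantharidin control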
PP1 counter: blocks human PP1-alpha phosphatase, a PP5 counter-screen; P62136; purified PP1alpha, OMFP fluorescence; inhibition, % at 6.7 µM; hit rate 0.9% among 320,000;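 active = inhibition above the mean inhibition of all tested compounds plus 3 SD, computed separately for each screening campaign, cut at about 15% in these data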
Granule exo inh: blocks lytic granule exocytosis; TALL-104 LAMP-1 surface exposure, flow cytometry; cells stimulated with thapsigargin and PMA; inhibition, % at 10 µM; hit rate 0.66% among 360,000; AID 651702;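 active = inhibition above about 55%, limit read from the data; inconclusive = no clear call, values can overlap the other calls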
SKKanGAS inh: blocks kanamycin growth of S. pyogenes SKKanGAS strain; inhibition, % at 7.5 µM; hit rate 1.3% among 300,000; AID 1662; BacTiter-Glo, 6 h;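 active = mean replicate score, as percent of positive control median, at least 50; inconclusive = mean below 50 but one replicate at or above 50; inactive = mean and every replicate below 50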;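 also: strain carries kanamycin resistance gene driven by streptokinase promoter and grows in 40 µg/ml kanamycin; loss of luminescence reflects streptokinase promoter inhibition or plain growth inhibition; 0% = median of DMSO wells and 100% = positive control at its reference dose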
An asterisk follows results filed as active; ? = inconclusive; . = no result shown. Sampled rows, rich in hits. Any-hit rate of the full collection: about 2.8%.

SMILES | IDE act | IDE cell inh | PP5 primary | PP1 counter | Granule exo inh | SKKanGAS inh
CS(=O)(=O)c1ccc(-c2nnc(NC(=O)c3ccc(S(=O)(=O)N4CCCC4)cc3)o2)cc1 | 2 | -13 | 0 | 3 | -3 | 12
COc1ccc(C(=O)Nc2ccc(NC(=O)C3CC3)nc2)cc1 | -1 | -2 | 1 | -2 | -6 | -1
c1ccc(Oc2nc(-c3ccccn3)nc3ccccc23)cc1 | . | 6 | 1 | 16* | -2 | 109*
COc1ccc(-c2cc(N3CCN(CCO)CC3)n3nccc3n2)cc1 | . | . | . | . | -8 | .
CC(C)C1C(=O)N(Cc2cn(CCC3OCCCO3)nn2)CCS(=O)(=O)N1Cc1ccc(-c2ccc(Cl)nc2)cc1 (centres undefined) | . | . | . | . | 0 | .
CN(C)c1ccc(N=Nc2ccc3ncccc3c2)cc1 | -5 | . | . | . | -4 | .
CSc1nc2ccccc2cc1/C=C(\C#N)c1ccccc1 | 1 | -1 | 2 | 0 | 1 | 29
Cc1cc(C)nc(NC(=O)/C=C/c2ccccc2Cl)n1 | 3 | -2 | 1 | -1 | -8 | -7
N#CC(C#N)=C1C=CC=CN1/C(=C\c1ccco1)C(=O)c1ccc(Br)cc1 | -9 | 6 | 2 | 9 | 86* | .
Cc1nc2c(C)cccn2c(=O)c1NC(=O)c1ccc2c(c1)OCO2 | 6 | -2 | -1 | -6 | -7 | 50*
CCOC(=O)c1nnc(-c2ccc(C)cc2)nc1Sc1ccc(Cl)cc1 | 4 | -1 | 2 | -2 | -6 | -2
CCOC(=O)C1=NN(C(=O)c2ccc(OC)cc2)C(O)(c2ccc(Cl)cc2)C1 (centres undefined) | 2 | -2 | 4 | 2 | 0 | 53*
Cc1cc(N)c2cc(NC(=O)/C=C/c3ccccc3Cl)ccc2n1 | 28* | -1 | -1 | 15 | 15 | 37
O=C(Nc1ccccc1-c1ccccc1)c1ccc(Cl)c([N+](=O)[O-])c1 | 1 | 7 | 3 | 3 | 1 | -3
O=C(Nc1ccc(Cl)c(Cl)c1)Nc1nccs1 | 4 | -1 | 7 | 18* | 12 | 55*
COc1cc2[nH]c(=O)n(CCCC(=O)N3CC=C(c4ccccc4)CC3)c(=O)c2cc1OC | -5 | 9 | -1 | -2 | -1 | 0
COc1ccc(C(=O)O)cc1S(=O)(=O)NC(C)C | 4 | 1 | 3 | -4 | -3 | -8
Cc1cc(C)c2[nH]c(O)c(N=Nc3ccc(C(=O)O)cc3)c2c1 | 9 | -3 | -1 | -1 | 1 | 74*
CC1CCN(c2nc(N3CCCCC3)nc(N3CCCCC3)n2)CC1 | 6 | 6 | 1 | 0 | 0 | 56*
O=C(O)CCn1cc(C2CC(c3ccccc3)=NN2c2ccccc2)c(-c2ccccc2)n1 (centres undefined) | -2 | 0 | 6 | 15* | -3 | 24
Cc1ccc(Cn2c(C(CO)Nc3nc(-c4ccc(F)cc4)cs3)nc3ccccc32)cc1 (centres undefined) | -4 | 5 | 7 | 4 | 10 | 80*
Cc1ccc(-c2nn(CC(=O)NN3CCOCC3)c(=O)c3ccccc23)cc1 | . | 2 | 1 | -4 | -2 | -8
Cn1c(CN2CCOCC2)nnc1SCC(=O)Nc1ccc([N+](=O)[O-])cc1O | 24* | -16 | 2 | -3 | 14 | -16
Cc1ccc(C(=O)c2coc3c2C(=O)C(=O)c2ccccc2-3)cc1 | 1 | 0 | 3 | 6 | 11 | 9
COc1cccc(/C=N/NC(=O)NC23CC4CC(CC(C4)C2)C3)c1O | . | -4 | 4 | 0 | 4 | 97*
SMILES | IDE act | IDE cell inh | PP5 primary | PP1 counter | Granule exo inh | SKKanGAS inh
C[C@H]1COC2=C1C(=O)C(=O)c1c2ccc2c1CCCC2(C)C | 5 | 3 | 6 | 3 | -1 | 86*
CCN(CC)c1ccc(-c2sc(Nc3ccccc3)n[n+]2-c2ccc(F)cc2)cc1 | -7 | 2 | 4 | 17* | 7 | 0
Nc1nc(CN2CCN(c3ccccc3)CC2)nc(N2CCCc3ccccc32)n1 | 0 | 1 | 2 | 4 | -2 | 88*
CCN(CC(=O)Nc1ccccc1OC)C(=O)CSCC(=O)Nc1cccc(C)c1 | -2 | . | . | . | 10 | .
CCOC(=O)c1c(-c2ccccc2)csc1NC(=O)CCN1C(=O)c2ccccc2C1=O | -1 | -1 | 1 | 2 | 4 | 5
COc1cc(CN2CCCCCC2)cc(OC)c1OC | 0 | 0 | 3 | 5 | -6 | 3
Cc1cccc(C(=O)NCC(=O)NNC(=O)c2ccccc2O)c1 | -1 | 0 | -4 | -1 | -2 | -6
CC(C)(C)c1ccc(Cn2ccc(-c3ccc4c(c3)OCO4)n2)cc1 | 3 | -9 | 0 | 1 | -1 | 53*
CCS(=O)(=O)c1ccc(N=Nc2ccc(O)c3ncccc23)c(OC)c1 | 6 | . | . | . | -1 | 19
O=C(NNC(=O)c1ccccc1OCc1ccc(F)cc1)c1ccccc1O | 6 | . | . | . | -1 | 93*
Cc1nc(-n2[nH]c3c(c2=O)CCCC3)[nH]c(=O)c1Cc1ccccc1 | 3 | 3 | -1 | 5 | -2 | 95*
COc1ccc(CN2C(=O)C(CC(=O)NC3CCCCC3)CC(C(=O)N(C)C)=C2C)cc1 (centres undefined) | . | . | . | . | 8 | .
CCOC(=O)[C@]12CCC=C1N(Cc1cccc3ccccc13)C(=O)[C@H](CC(=O)N1CCCC1)C2 | . | . | . | . | -6 | .
CN1CCN(C(=O)C2=NOC3(C2)C(=O)Nc2ccccc23)CC1 (centres undefined) | . | . | . | . | 0 | .
CC(=O)c1c(C)[nH]c(C(=O)Nc2nc(-c3ccc(-c4ccccc4)cc3)cs2)c1C | -7 | -1 | 4 | -3 | 2 | 52*
CC(=O)Nc1cccc(-c2csc(C(C)(O)c3ccc(F)c(F)c3)n2)c1 (centres undefined) | . | . | . | . | -3 | .
Cc1ccc(SC2=C(Sc3ccc(C)cc3)C(=O)c3ccccc3C2=O)cc1 | -16 | 1 | 1 | -1 | 93* | 33
O=C(Nc1nccs1)c1cc2c(s1)CCCCC2 | -3 | -3 | 1 | -4 | -3 | 77*
CC1C/C(=N/Nc2nc3ccccc3[nH]2)CC(C)(C)C1 (centres undefined) | -1 | -5 | 1 | 0 | 10 | 60*
CNc1nc(NC#N)nc(SC)n1 | 5 | -3 | -3 | -5 | -5 | -1
